According to PubChem BioAssay AID2017 (National Center for Advancing Translational Sciences (NCATS), 2009):
Records with an inconclusive call do not appear. Activity calls are given as the source filed them. The call rests on the fitted dose curve; in most records, active means well fitted curve in the direction sought with a large enough effect; inconclusive means small, poorly fitted or top-dose-only effect, or another doubt; inactive means no such curve, though single readings can be large or run the other way.

Tested on: 4-diphosphocytidyl-2-C-methyl-D-erythritol kinase IspE (bacterial, species not stated)
Experiment: Confirmatory Assay for Inhibitors of Human Galactokinase (GALK): CDP-Me assay counterscreen
Settings: ATP depletion, Kinase-Glo luminescence; series mostly up to 115 µM; activity change, negative = inhibition: at the top concentration
Excerpt: NIH Molecular Libraries Probe Production Centers Network [MLPCN] NIH Chemical Genomics Center [NCGC] MLPCN Grant: R03 MH085689-01 Assay Submitter (PI): Kent Lai (University of Utah School of Medicine, 50 N Mario Capecchi Drive, Salt Lake City, UT 84132) NCGC Assay Overview The GHMP kinase family is a unique class of important enzymes that plays an essential role in many metabolic processes. It contains more than 170 protein members among which are the galactokinase (GALK) and the CMK enzymes. GALK plays a crucial role in galactose processing and is a potential therapeutic target for Classic Galactosemia (OMIM: 230400). CMK is involved for the non-mevalonate synthesis of isoprenoids precursors and natural products like sterols or ubiquinones which are important to many biological functions. Although the sequence identity between GALK and CMK is low, the three-dimensional structures and active sites are highly similar. Therefore to determine the validity and selectivity of an active compound observed in the GALK qHTS screen (AID: 1868), a bioluminescent counter-screen targeting bacterial CMK was developed. In addition, because the mevalonate independent synthesis of isoprenoids are more prevalent in opportunistic pathogens such as bacteria, CMK is a potential novel therapeutic target where selective inhibitors could be used to determine potential antibacterial effects. The CMK (provided by Kent Lai) was assayed using ATP and 4-diphosphocytidyl-2-C-methyl-D-erythritol (CDP-ME; Echelon, cat# I-M052) as substrates. Promega Kinase-Glo Plus (cat# V3774) technology was used to detect the residual ATP following kinetic reaction. Briefly, the Kinase-Glo Plus contains Ultra-Glo [5] luciferase and D-luciferin which generates a bioluminescence signal from the remaining ATP.
NCGC Assay Protocol Summary: Three uL/well of substrate solution (15 uM ATP, 30 uM CDP-ME, 20 mM HEPES pH8.0, 5 mM MgCl2, 40 mM KCl, 1 mM DTT, 0.01% BSA final concentration) was dispensed into 1536-well, assay plates (Greiner, solid white medium-binding plates) with Aurora Discovery BioRAPTR Flying Reagent Dispenser (FRD; Beckton-Dickenson). […] One uL/well enzyme solution (0.25 ug/mL CDP-Me kinase, 20 mM HEPES pH8.0, 5 mM MgCl2, 40 mM KCl, 1 mM DTT, 0.01% BSA final concentration) was then added using the FRD yielding a total kinase reaction volume of 4 uL/ well. After 1 hour of room temperature incubation, 4 uL Kinase-Glo Plus reagent was added for a final assay volume of 8 uL/well. After 1 min, luminescence was detected with the ViewLux plate reader (Perkin Elmer, Waltham, MA) using a 1 sec exposure time and 2x binning settings.

Row | Compound | activity change, negative = inhibition
1 | N#C/C(=C\c1coc2ccc(O)cc2c1=O)C(=O)Nc1nc2ccccc2s1 | -9.89% (inactive)
2 | O=C(NCCc1ccccc1)c1ccc2c(=O)[nH]c3c(C(=O)NCC4CCCO4)sc(=S)n3c2c1 (stereo not given) | -12.4% (inactive)
3 | N#C/C(=C(/O)Cc1cccc2ccccc12)c1nc2ccccc2s1 | -0.506% (inactive)
4 | O=C1/C(=C\c2ccc(O)c(O)c2)C(c2ccccc2)=NN1c1ccccc1 | 6.47% (inactive)
5 | COCc1cc(CN2CCCC2)c(O)c2ncccc12 | 2.55% (inactive)
6 | C[C@H](NC(=O)C1CCC(CNC(=O)[C@@H]2CCCN2C(=O)OC(C)(C)C)CC1)C(=O)O (stereo not given in full) | 3.35% (inactive)
7 | CCS(=O)(=O)C1=NSC2=NC(=O)/C(=C\c3ccc(OS(=O)(=O)c4ccccc4)c(OC)c3)C(=N)N21 | -10.4% (inactive)
8 | Cc1nc(NS(=O)(=O)c2ccc(Cl)s2)c2c3c(sc2n1)CCCC3 | 1.29% (inactive)
9 | Cc1ccc(S(=O)(=O)/N=C2/NC(=O)/C(=C\c3cc(Br)cc(Br)c3O)S2)cc1 | -13.1% (inactive)
10 | CC(=O)c1ccc(NC(=S)Nc2cccc3cnccc23)cc1 | -3.41% (inactive)
11 | O=C1C=CC2=C3c4cc(O)c(O)cc4CC3(O)COC2=C1O (stereo not given) | -6.18% (inactive)
12 | O=C1C=C(N(CCO)Cc2ccccc2)c2ccccc2C1=O | -28.7% (inactive)
13 | Cc1ccc(F)c(NC(=O)/C(C#N)=C(\O)c2ccc(C(C)(C)C)cc2)c1 | -5.97% (inactive)
14 | CCOC(=O)c1c(C)[nH]c2c1-c1ccccc1C(=O)C2=O | -7.25% (inactive)
15 | CS(=O)(=O)c1ccc2c(c1)sc1nc(=O)c(/C=C3/C=CC(=O)C(O)=C3)c(N)n12 | -7.97% (inactive)
16 | CCN1CCN(CCNC(=O)c2ccc3nc(-c4cccc(C)c4)c(-c4cccc(C)c4)nc3c2)CC1 | -1.48% (inactive)
17 | CCOC(=O)c1cc(-c2ccc(/C=C3/C(=O)N(c4ccc(C(=O)O)cc4)N=C3C)o2)ccc1Cl | -0.967% (inactive)
18 | Cc1ccc(C)c(CN2C(=O)CSc3ccc(C(=O)NCCN4CCOCC4)cc32)c1 | -1.65% (inactive)
19 | CC1=NN(c2ccccc2)C(=O)/C1=C/c1c(O)n(-c2ccc(F)c(Cl)c2)[nH]c1=O | -6.6% (inactive)
20 | O=C1/C(=C\c2cc(Cl)c(O)c(Cl)c2)SC(=S)N1Cc1ccccc1 | 3.14% (inactive)

Row | Compound | activity change, negative = inhibition
21 | CCOC(=O)C1(Cc2cccc(F)c2)CCN(C(=O)COC)CC1 | 2.45% (inactive)
22 | CCOc1cc(/C=C2\C(=O)ON=C2c2ccccc2)cc(Br)c1O | 2.32% (inactive)
23 | O=C1C(Cl)=C(N2CCC(C(=O)O)CC2)C(=O)c2ccccc21 | -7.29% (inactive)
24 | COc1cc(/C=C2\C(=O)ON=C2c2ccccc2)cc(Br)c1O | -2.63% (inactive)
25 | COc1ccc2cc(C(N)=O)c(=Nc3ccc(C)cc3)oc2c1 | -0.694% (inactive)
26 | O=C(O)c1ccc(NC2=C/C(=N/S(=O)(=O)c3ccccc3)c3ccccc3C2=O)cc1 | -4.74% (inactive)
27 | COc1ccc(-n2nnc3c(=O)n(CC(=O)N4CCC(C)CC4)cnc32)cc1 | 1.87% (inactive)
28 | O=C1C(C2=C(O)c3ccccc3C2=O)=Nc2ccccc21 | -6.72% (inactive)
29 | Cc1snc(S(=O)(=O)/C(C#N)=N/Nc2ccc(C(F)(F)F)cc2)c1C#N | -2.03% (inactive)
30 | C=CCN1C(=O)/C(=C/c2ccc(OC(C)=O)c(OCC)c2[N+](=O)[O-])SC1=S | -15.3% (inactive)
31 | NS(=O)(=O)c1ccc(NC(=S)NNC(=O)c2ccc(Br)o2)cc1 | -1.07% (inactive)
32 | CS(=O)(=O)C1=NSC2=NC(=O)/C(=C\c3ccc(OS(=O)(=O)c4ccccc4)cc3)C(=N)N21 | -8.39% (inactive)
33 | CC(C)OC(=O)C(C(=O)C(F)(F)F)c1cc(NS(=O)(=O)c2ccc3ccccc3c2)c2ccccc2c1O (stereo not given) | 0.739% (inactive)
34 | O=C(COc1ccccc1/C=C\c1[nH]c(=O)[nH]c(=O)c1[N+](=O)[O-])Nc1ccccc1 | -1.25% (inactive)
35 | O=C1c2ccccc2C(=O)C12OC2c1cccc2ccccc12 (stereo not given) | -1.36% (inactive)
36 | COC(=O)c1ccc(CSc2ccc3nnc(-c4ccccn4)n3n2)o1 | -0.879% (inactive)
37 | CC1(C)CC(=O)C2=C(C1)NC(Nc1nc3ccccc3o1)=NC21CCCC1 | 1.93% (inactive)
38 | Cc1snc(S(=O)(=O)/C(C#N)=N/Nc2cccc(C(F)(F)F)c2)c1C#N | -2.05% (inactive)
39 | O=C(O)c1cccc(S(=O)(=O)N2CCC(n3nnc4cc(C(F)(F)F)ccc43)CC2)c1 | 1.46% (inactive)
40 | O=c1[nH]c(/C=C/c2ccc([N+](=O)[O-])cc2)c([N+](=O)[O-])c(=O)[nH]1 | -4.01% (inactive)
